Hits are enriched below; roughly 4.1% of the tested compounds scored in any of these assays.
ssDAF12 agonist = activates DAF-12 receptor from parasite S. stercoralis; HEK293 ssDAF-12/GRIP1 lit1-tk-luc reporter, luminescence; % of 3 µM dafachronic acid response; activation, % at 6.8 µM; 370,000 compounds, 1% hits; AID 652126;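 active = activation above the mean over all tested compounds plus 3 SD, cut at about 0.9% in these data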
DAX1 inh-1 = NR0B1 (DAX1) inhibition; P51843; HEK293 Gal4-DAX1 luciferase reporter, luminescence; inhibition, % at 6.75 µM; 340,000 compounds, 0.99% hits;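 active = inhibition above the mean over all tested compounds plus 3 SD, cut at about 4.2% in these data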;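 also: inhibition shows as a rise in luminescence from relieved DAX1 repression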
Target sequence (P51843 207-470 limits assumed): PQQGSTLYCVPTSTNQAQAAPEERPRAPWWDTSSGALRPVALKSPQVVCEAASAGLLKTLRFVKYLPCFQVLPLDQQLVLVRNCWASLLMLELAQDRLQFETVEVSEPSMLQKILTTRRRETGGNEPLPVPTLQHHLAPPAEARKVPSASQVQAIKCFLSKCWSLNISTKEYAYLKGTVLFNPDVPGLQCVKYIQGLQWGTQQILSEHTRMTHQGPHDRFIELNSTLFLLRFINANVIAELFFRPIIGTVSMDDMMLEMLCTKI
hgDAF-12 ag = hgDAF-12 agonism, primary luciferase screen; HEK293 GAL4-hgDAF12 UAS-luciferase reporter, agonist luminescence; normalized to butyrate control; activation, % at 6.8 µM; AID 687014; 370,000 compounds, 1.8% hits;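 active = activation above a cutoff set at the mean of all screened compounds plus 3 SD, cut at about 10% in these data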
hcDAF-12 act = activates DAF-12 receptor from parasite H. contortus; activation, % at 6.8 µM; 370,000 compounds, 1.4% hits; HEK293 hcDAF-12 lit1-tk-luc reporter, luminescence; 0% DMSO, 100% Δ7-dafachronic acid;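 active = activation above the mean of all tested compounds plus 3 SD, cut at about 5.5% in these data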
DAX1 inh-2 = DAX1 (NR0B1) inhibition, primary screen. HEK293T StAR-luciferase reporter, SF-1/DAX-1 repression relief. inhibition, % at 6.8 µM. 370,000 compounds, 1.1% hits. AID 652010;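 active = inhibition above the mean over all tested compounds plus 3 SD, cut at about 3.6% in these data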;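 also: higher inhibition means more luminescence from relief of DAX-1 repression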
Large screens that a line does not name were inactive.

COc1cc(-c2c(C(=O)c3ccccc3)[nH]c(N)c2C(N)=O)ccc1O	none (no result: DAX1 inh-1, DAX1 inh-2)
Cn1ccnc1SCc1cn2cc(Br)ccc2n1	ssDAF12 agonist 1.2
COc1ccc(-c2c(C(=O)c3ccccc3)[nH]c(N)c2C(=O)NCCc2c[nH]c3ccccc23)cc1	hgDAF-12 ag 12 (no result: DAX1 inh-1)
CN=c1scc(-c2ccco2)n1/N=C/c1ccc(O)c(O)c1	hgDAF-12 ag 17, hcDAF-12 act 8.4
CCOC(=O)c1c(C)oc2ccc(O)c(CN(C)C)c12	none
Nc1c(C=C2C=CC(=O)C=C2)c(=O)nc2sc(CC(=O)N3CCOCC3)nn12	none
CCCc1cnc(Nc2nc(C(N)Cc3ccc(OC)cc3)cs2)nc1 (configuration not stated)	none (no result: DAX1 inh-1)
COc1ccc(-c2cc(-c3nnc(SCC(=O)Nc4nccs4)n3N)[nH]n2)cc1	none (no result: DAX1 inh-1)
COc1ccccc1NC(=S)NCCc1ccc(S(N)(=O)=O)cc1	hcDAF-12 act 5.9
COc1cc(/C=N/N(c2ccccc2)c2ccccc2)ccc1O	none
Cc1ccc(-c2nnc(SCC#CCOC(=O)c3cccs3)o2)cc1	none
O=C(OCC#CCSc1nnc(-c2cccc3ccccc23)o1)c1ccc(F)nc1	none (no result: DAX1 inh-1, DAX1 inh-2)
COC(=O)CSc1nc2nc(-c3cccs3)cc(C(F)(F)F)c2c(=O)[nH]1	none
CCCn1nnc2c(=O)oc3ccccc3c21	none
COC(=O)[C@]12C[C@H](CC(=O)NCC3CCCCC3)C(=O)N(CCc3ccc(OC)c(OC)c3)C1=C[C@H](C(C)(C)C)O[C@@H]2C	none (no result: DAX1 inh-1)
Cc1ccc(-c2nnc(SCC(=O)Nc3ccc(-c4nc5ccc(C)cc5s4)cc3)n2Cc2ccco2)cc1	hgDAF-12 ag 11 (no result: DAX1 inh-1)
Clc1ccc(-n2nnc(-c3cccnc3)n2)cc1Cl	none
COc1ccc(-c2nc3c4ccccc4ccn3c2Cc2cccc(Cl)c2)cc1OC	ssDAF12 agonist 1.1 (no result: DAX1 inh-1)
CSc1ccc(NC(=O)C2(C)CCN2C(=O)c2cc(C)n(C)n2)cc1 (configuration not stated)	none (no result: DAX1 inh-1)
CCCCCN1CCCCC(NC(=O)c2ccc(F)c(F)c2)C1=O (configuration not stated)	none (no result: DAX1 inh-1)
C(=Cc1cnc2ccccc2n1)c1ccc2c(c1)OCO2	none
COc1cccc(C=NNC(=O)CSc2nc3ccccc3[nH]2)c1O	none (no result: DAX1 inh-1)
CCn1c(=O)c(C(=O)CC#N)c(N)n(Cc2ccccc2)c1=O	DAX1 inh-1 4.9
COc1ccc(NC2=Nc3ccccc3CC2)cc1	hgDAF-12 ag 11
CNc1cncc(-c2c(OC)cccc2OC)n1	none (no result: DAX1 inh-1)
Cc1ccccc1OCCCCn1cnc2ccccc21	none
CCCCOc1ccc(C(=O)NC2CCCCN(CC)C2=O)cc1 (configuration not stated)	none (no result: DAX1 inh-1)
COc1ccc(C(=O)c2[nH]c(N)c(C(=O)NCCc3c[nH]c4ccccc34)c2-c2ccc(Cl)cc2)cc1	ssDAF12 agonist 1.9 (no result: DAX1 inh-1)
C/C(CCc1ccc2c(c1)OCO2)=N\NC(=O)c1ccccc1	ssDAF12 agonist 2.5, hgDAF-12 ag 11
COC(=O)C1CN(Cc2cn(Cc3ccc(OC)cc3)nn2)CCS(=O)(=O)N1Cc1ccc(C)cc1 (configuration not stated)	none (no result: DAX1 inh-1)
O=C(CN1CCN(Cc2ccccc2)CC1)N1N=CCC1c1ccccc1 (configuration not stated)	DAX1 inh-1 4.8
Clc1ccc(-c2nnc(NC3=NCCCCC3)o2)cc1	hcDAF-12 act 6.1
Cc1ccc(Nc2nc(N)nc(COC(=O)C3=COCCO3)n2)cc1	DAX1 inh-2 3.6
CCCCN1C(=O)C(O)=C(C(C)=O)C1c1ccccc1[N+](=O)[O-] (configuration not stated)	ssDAF12 agonist 0.9
O=C(Nc1sc2c(c1-c1nc3ccccc3s1)CCNC2)C(F)(F)F	none (no result: DAX1 inh-1, DAX1 inh-2)
O=C(N/N=C/c1ccccn1)c1ccncc1	none

Compound activity: PubChem, The Scripps Research Institute Molecular Screening Center
